# PubChem BioAssay AID2279 (Southern Research Specialized Biocontainment Screening …, 2010)
# Measured potencies and affinities stand elsewhere. Activity calls are given as the source filed them. No rule for the calls is given here.
# Test: CCR5-tropic HIV-1 fusion blockers – cell-based, CCR5-tropic Env, dose response (AID 2279)
# Details: CCR5-tropic HIV-1 Env, reporter read-out; series mostly up to 50 µM
row,SMILES,outcome
1,O=C1NC(=S)N(c2ccc(F)cc2)C(=O)/C1=C\c1ccoc1,inactive
2,O=C(O)c1cccc2c1NC(c1cccc([N+](=O)[O-])c1)C1CC(Sc3ccccc3[N+](=O)[O-])C(Cl)C21 (stereo not drawn),inactive
3,NC(=O)Cn1cc(C=C2C(=O)NC(=O)NC2=O)c2ccccc21,inactive
4,O=C1NC(=S)N(c2ccc(F)cc2)C(=O)/C1=C/c1ccco1,inactive
5,COc1ccc(N2C(=O)/C(=C/c3ccco3)C(=O)NC2=S)cc1,inactive
6,COc1ccc(OC)c(N2C(=O)/C(=C/c3ccco3)C(=O)NC2=S)c1,inactive
7,Cc1ccc(N2C(=O)/C(=C/c3ccc(CN(CCC#N)S(C)(=O)=O)o3)C(=O)NC2=S)cc1C,inactive
8,O=c1oc2ccccc2c(O)c1C(c1ccc([N+](=O)[O-])cc1)c1c(O)c2ccccc2oc1=O,inactive
